# Source: PubChem BioAssay
# ST2 IL33 inh = IL1RL1 inhibition; AlphaLISA ST2-Fc/biotin-IL-33 interaction, 1 h; inhibition, % for hits at 17 µM; hit rate 2.3% among 78,000; AID 1259354; in the data active means inhibition above about 30%
# Target sequence (Q01638 whole entry, looked up): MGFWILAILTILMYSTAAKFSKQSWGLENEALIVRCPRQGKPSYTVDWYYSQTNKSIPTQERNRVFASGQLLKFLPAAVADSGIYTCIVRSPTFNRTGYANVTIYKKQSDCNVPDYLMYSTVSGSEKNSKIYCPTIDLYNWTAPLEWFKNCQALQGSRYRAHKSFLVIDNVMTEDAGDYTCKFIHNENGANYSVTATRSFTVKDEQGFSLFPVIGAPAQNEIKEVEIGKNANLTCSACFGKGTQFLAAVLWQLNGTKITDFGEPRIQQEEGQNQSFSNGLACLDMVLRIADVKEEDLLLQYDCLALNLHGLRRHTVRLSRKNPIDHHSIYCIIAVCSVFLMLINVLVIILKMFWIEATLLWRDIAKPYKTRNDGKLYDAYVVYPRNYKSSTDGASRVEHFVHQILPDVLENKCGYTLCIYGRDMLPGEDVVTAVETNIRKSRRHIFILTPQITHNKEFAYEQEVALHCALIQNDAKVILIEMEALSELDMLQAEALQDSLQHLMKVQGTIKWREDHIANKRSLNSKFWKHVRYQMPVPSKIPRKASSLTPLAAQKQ
# Active calls of the source: *; i = inactive; ! = a repeat was not active. The entries come from a sample that favours hits as a whole.
SMILES,ST2 IL33 inh
Cc1ccc(OCCN(C)C(=O)c2nc[nH]c2C)cc1,i
O=c1ccn(-c2nc(-c3ccccc3)oc2-c2ccccc2)c(=O)[nH]1,i
Cc1ccc(C2Nc3ccccc3NC3=C2C(=O)CCC3)o1 (configuration not stated),32%*
Cc1ccc(S(=O)(=O)N2CCCC2)cc1,i
COc1cc(O)c2c(=O)c(OC)c(-c3cc(O)c(OC)c(OC)c3)oc2c1,94%*
Cc1cccc(N(CC(=O)Nc2ccc(F)cc2)S(=O)(=O)c2ccccc2)c1C,38%*
COc1ccccc1N1CCN(c2ncnc3sc(C(=O)O)c(C)c23)CC1,40%*!
Nc1cc(-c2ccc(CN3CCCC3)cc2)c2cc[nH]c2n1,i
COc1ccc(/C=C/C#N)cc1OC,i
CCCc1nc(C)cc(-c2cc(N)nc3[nH]ccc23)n1,i
COCc1cc(C)nc2sc(C(=O)c3ccccc3)c(N)c12,i
O=C1OC(c2ccc(Br)cc2)=N/C1=C\c1ccccc1,i
O=C(CN1CCN(Cc2cccc(Cl)c2)C1=O)NCc1ccccc1Cl,i
O=C(CSc1ncccn1)Nc1nc(-c2ccccc2)cs1,i
COc1cc(C=C2C(=O)OC(C)(C)OC2=O)cc(Cl)c1O,i
Cc1ccccc1Cc1c(C)nc2nc(SCC(=O)NCc3cccs3)nn2c1C,i
COc1ccccc1N1CCN(Cc2cc(OC)c(O)c([N+](=O)[O-])c2)CC1,i
CC(C)(C)n1cnc2cc(NCc3ccc(Cl)cc3Cl)ccc21,i
O=C(Nc1ccnn1C1CCN(Cc2cc3ccccc3s2)CC1)C1CCCC1,i
COc1ccc(OC)c(S(=O)(=O)Nc2ccccc2Br)c1,i
COc1ccc(-c2cc(C(F)(F)F)nc(NCc3cccs3)n2)cc1,i
COc1ccc(C2CC(C3C(=O)c4ccccc4C3=O)=NN2)cc1 (configuration not stated),36%*
CC(O)c1nc2ccccc2n1CCCOc1ccccc1 (configuration not stated),i
COc1ccc(Cl)cc1C(=O)Nc1ccc(Nc2nc(C)cc(Nc3ccccc3)n2)cc1,i
O=C1/C(=C/C=C/c2ccco2)CC/C1=C\C=C\c1ccco1,96%*
SMILES,ST2 IL33 inh
O=[N+]([O-])c1ccc(-c2cnc(-c3ccccc3)nc2)cc1,i
Cc1ccc(S(=O)(=O)Cc2noc([C@@H]3C[C@@H](O)CN3Cc3ccccc3[N+](=O)[O-])n2)cc1,31%*
Cc1ccnc(NC(=O)C2CC(=O)N(c3ccc(F)cc3)C2)c1 (configuration not stated),i
COC(=O)c1c(C)oc2ccc(N(C(=O)C3CCCCC3)S(=O)(=O)c3ccccc3)cc12,i
COc1ccc(OCCNc2ccccc2-c2nn[nH]n2)cc1,i
CCN1C(=O)N(CCc2ccccc2)C2(CCN(CCc3ccccc3)CC2)C1=O,33%*
CC(C)C1CN(C(=O)Cc2cn3ccsc3n2)CCC(=O)N1CC1CC1 (configuration not stated),i
COC(=O)c1cccc(NC(=S)N[C@H]2CO[C@H]3[C@@H]2OC[C@H]3OC(=O)NC2CCCCC2)c1,i
COc1ccc(CN2CCC3(CC2)CC3C(=O)NCc2ccccc2C(F)(F)F)cc1C (configuration not stated),i
CC(=O)N1CC[C@@]2(O)CCCC[C@@H]2[C@H]1c1ccccc1,i
CCn1c(-c2c(-c3ccccc3)ncn2Cc2cc(C)[nH]n2)nc2ccccc21,i
Cc1ccc(C2Nc3c(ccc(C(=O)O)c3C)C3C=CCC32)cc1 (configuration not stated),i
CN(CC(=O)NCc1ccc2c(c1)OCO2)S(=O)(=O)c1ccc2c(c1)CCC(=O)N2,i
COc1cc(C(=O)Nc2nc3ccc(C)cc3s2)c(Br)c(OC)c1OC,i
O=C(Nc1ccc2c(c1)OCCO2)C(Cc1ccccc1)N1C(=O)c2ccccc2C1=O (configuration not stated),i
Cc1cccc(OC(C)(C)C(=O)NCc2cccnc2N(C)C)c1,i
CC(=O)N(CN1C(=O)c2ccc(Br)cc2C1=O)c1ccc(Oc2ccccc2)cc1,i
N#Cc1c(N)nc(SC2CCCCC2=O)c(C#N)c1-c1ccc(O)cc1 (configuration not stated),i
O=C(NC1CCC(n2cnnc2)CC1)c1cn2ccsc2n1 (configuration not stated),i
COc1ccc(C2CCN(Cc3ccc(Sc4nncn4C)o3)c3ccccc3S2)cc1C (configuration not stated),31%*
N#Cc1ccc(Oc2ccc(C(=O)c3ccccc3)cc2)cc1C#N,i
Cn1nnc2cc(C3CC(=O)Nc4n[nH]c(-c5ccccc5)c43)ccc21 (configuration not stated),i
COc1ccc(C(=O)O/N=C(/N)c2cccnc2)c(OC)c1,i
CC(=O)c1sc2ccccc2c1OC(=O)c1ccccc1Br,i
COc1ccc(N=Cc2c(C)c(Cl)c(C)c([N+](=O)[O-])c2O)cc1OC,i
SMILES,ST2 IL33 inh
O=C(CSc1nnc2c3ccccc3n(CCc3ccccc3)c2n1)N1CCOCC1,33%*
COc1ccc(C(C)c2ccc(OC)cc2)cc1,i
COc1ccc2nc3c(nc2c1)C(=O)c1ccccc1-3,32%*
Cc1ccc(N2C(=O)CC(Sc3nc(C)c(C)c(C)c3C#N)C2=O)cc1 (configuration not stated),i
COc1ccc2cc(C(=O)Nc3ccccc3)c(=Nc3ccc(C#N)cc3)oc2c1,i
C=CCNC(=O)C1CC(=O)N(C2CCCCCC2)C1 (configuration not stated),i
O=C(CSc1nc2ccccc2s1)c1ccccc1,i
COc1cc(C(=O)N2CCN=C2SCc2ccccc2F)cc(OC)c1OC,i
O=C(NCCc1ccccc1)c1ccc2nc3sc4c(c3c(=O)n2c1)CCCC4,i
CCOc1ccc(C2CC(c3ccccc3OC)n3ncnc3N2)cc1 (configuration not stated),i
FC(F)(F)c1ccc2nnc(-c3cccc(I)c3)n2c1,54%*
COc1cc(CN2CCN(c3cccc(C)c3C)CC2)cc([N+](=O)[O-])c1O,i
O=C(Nc1ccc(N2CCOCC2)cc1)c1ccc(Br)cc1,i
Cn1c(=O)c2c(-c3ccccc3)n(N)cc2n(C)c1=O,i
COC(=O)[C@@H]1C[C@H](NC(=O)c2csc(Cc3ccccc3)n2)CN1C,i
Cn1c(=O)c2c(nc3n(CCCO)c(-c4ccc(F)cc4)cn23)n(C)c1=O,i
COc1cccc2cc(C(=O)NC(C)=O)c(=Nc3ccccc3F)oc12,33%*
COc1ccc(NC(=O)c2cc3ccccc3oc2=N)cc1,i
COc1ccccc1N1CCN(Cc2cc([N+](=O)[O-])c(O)c3ncccc23)CC1,34%*
CCN(CC)C(=O)C1=C(C)Nc2nc3ccccc3n2C1c1cc(Br)ccc1OC (configuration not stated),i
O=C(COC(=O)c1ccccc1O)c1ccc(Br)cc1,90%*
COc1ccc2cc3cc(C(=O)NCc4ccc(C)cc4)sc3nc2c1,31%*
Cc1ccc(C(NC(=O)CN2C(=O)c3ccccc3C2=O)c2ccccc2)cc1 (configuration not stated),i
COc1ccc(-n2c(=O)c3c(n4cnnc24)-c2ccccc2CC32CCCC2)cc1,i
